Compound activity deposited in PubChem by National Center for Advancing Translational Sciences (NCATS).
3T3 cytotox = cytotoxic compounds in NIH 3T3 cells; NIH 3T3 viability, CellTiter-Glo ATP luminescence, 48-72 h; Potency, µM (top dose mostly 96.7 µM), hits mostly inhibitors; 94,000 compounds, 4.3% hits; AID 1345082; further: nearly all actives have a fitted effect of over 55% in size
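Cytotoxicity was measured by CellTiter-Glo ATP luminescence after 48 or 72 h compound exposure at 37 °C. Mouse NIH 3T3 fibroblasts were seeded at 400 cells/well and dosed by 23 nL pin transfer.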
HEK cytotox = kills HEK 293 cells; Potency, µM (series often up to 115 µM), most hits filed as inhibitors; 94,000 compounds, 6.6% hits; HEK 293 viability, ATP luminescence (CellTiter-Glo), 48-72 h; further: nearly all actives have a fitted effect of over 60% in size
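qHTS cytotoxicity; HEK 293, 250 cells/well; compound pinned; 48 or 72 hr, 37 degree Celsius, 5% CO2, 95% humidity; CellTiter-Glo, 10 min RT; luminescence (ATP).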
FLuc inh = inhibitors of firefly (Photinus pyralis) luciferase; 76,000 compounds, 2.5% hits; Potency, µM (titrated, usually from 115 µM), usual class: inhibitors; P08659; purified P. pyralis luciferase, luminescence, biochemical; further: nearly all actives have a fitted effect of over 65% in size
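Purified 10nM P. pyralis luciferase with 10uM D-luciferin and 10uM ATP in 50mM Tris acetate pH 7.5, 10mM Mg acetate, 0.01% Tween-20, 0.05% BSA. qHTS titration; luminescence read by CCD imager.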
NPR1 antag = blocks ANP-stimulated signaling of human Npr1 receptor; HEK293 hNpr1 GloSensor cGMP, ANP-stimulated luminescence; AID 1347048; 76,000 compounds, 1.6% hits; P16066; Potency, µM (highest dose often 46.3 µM), most hits filed as inhibitors; calls by dose curve; further: nearly all actives have a fitted effect of over 60% in size
Target sequence (P16066 whole entry, looked up): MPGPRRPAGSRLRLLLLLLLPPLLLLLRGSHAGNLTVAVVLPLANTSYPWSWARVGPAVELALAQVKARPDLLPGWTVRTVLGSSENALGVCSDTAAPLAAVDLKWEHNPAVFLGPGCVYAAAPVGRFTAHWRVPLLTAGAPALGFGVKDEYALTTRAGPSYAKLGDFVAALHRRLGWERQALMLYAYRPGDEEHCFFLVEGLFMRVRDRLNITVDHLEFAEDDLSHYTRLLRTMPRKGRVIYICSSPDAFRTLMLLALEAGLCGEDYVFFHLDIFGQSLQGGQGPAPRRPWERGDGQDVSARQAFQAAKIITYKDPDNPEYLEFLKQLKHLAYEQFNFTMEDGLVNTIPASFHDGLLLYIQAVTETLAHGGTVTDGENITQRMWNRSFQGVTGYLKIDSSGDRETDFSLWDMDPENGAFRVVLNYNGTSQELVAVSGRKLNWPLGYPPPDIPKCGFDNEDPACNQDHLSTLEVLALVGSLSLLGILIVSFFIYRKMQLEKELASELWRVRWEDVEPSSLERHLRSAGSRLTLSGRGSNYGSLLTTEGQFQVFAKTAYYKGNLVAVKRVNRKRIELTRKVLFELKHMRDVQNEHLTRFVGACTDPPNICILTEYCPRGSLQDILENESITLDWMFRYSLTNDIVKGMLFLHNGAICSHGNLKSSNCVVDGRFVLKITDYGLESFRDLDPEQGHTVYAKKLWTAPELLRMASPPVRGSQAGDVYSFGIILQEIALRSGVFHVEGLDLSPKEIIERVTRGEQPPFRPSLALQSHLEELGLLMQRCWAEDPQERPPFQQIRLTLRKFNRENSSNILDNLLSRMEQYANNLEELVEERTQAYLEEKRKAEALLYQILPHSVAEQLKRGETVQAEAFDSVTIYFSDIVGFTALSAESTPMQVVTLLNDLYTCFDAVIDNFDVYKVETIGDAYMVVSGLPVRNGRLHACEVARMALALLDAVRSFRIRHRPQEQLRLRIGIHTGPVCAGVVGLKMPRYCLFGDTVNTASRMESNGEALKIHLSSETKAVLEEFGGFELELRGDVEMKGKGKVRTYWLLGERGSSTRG
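HEK293 cells stably expressing human Npr1 and cGMP GloSensor pGS-40F, loaded 2 h with 2% GloSensor reagent, given compound 30 min at room temperature. Luminescence read before and 20 min after 0.1 nM hNppA.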
A number is an active result; . = inactive; ? = inconclusive; / = no result shown. Only some compounds are listed: those with a hit (about 11% of all), similar ones and a draw of the others. Unless noted, the call rests on the fitted dose curve; in most records, active means well fitted curve in the direction sought with a large enough effect; inconclusive means small, poorly fitted or top-dose-only effect, or another doubt; inactive means no such curve, though single readings can be large; an effect the other way counts as inactive or inconclusive.

SMILES | 3T3 cytotox | HEK cytotox | FLuc inh | NPR1 antag
CCCC(O)CN1CCC(=O)N(Cc2ccccc2)Cc2cc(F)ccc21 (centres undefined) | ? | 79.4µM | / | /
Cc1noc(C)c1-c1cc2c(cc(C)n2C)c(-c2cnn(C)c2)n1 | 40µM | ? | . | .
O=C(NCC1Cn2cccc2C(=O)N1Cc1cccnc1)c1n[nH]c(=O)c2ccccc12 (centres undefined) | 40µM | . | . | .
Cc1cc(F)ccc1-c1[nH]nc2ncc(-c3cnn(C)c3)nc12 | . | ? | . | .
COc1cccc(CNC(=O)C2CCN(c3nccc(Nc4ccccc4OC)n3)CC2)c1 | 40µM | ? | / | /
CN1CCCC2(C1)CN(C)c1ccc(C(=O)NCC3CCCCC3)cc12 (centres undefined) | 89.1µM | 112µM | . | .
COc1cccc(CN2CCc3c(cc(C(=O)Nc4cc(OC)cc(OC)c4)n3C)C2)c1 | ? | ? | ? | .
COc1ccc(NC(=O)c2cc3sc(C)c(CN4CCCCC4)c3[nH]2)cc1OC | 40µM | ? | . | .
COc1cccc(CNC(=O)c2ccc3nnc(-c4cc[nH]c4)n3c2)c1 | . | . | / | /
CC1=C[C@@H](CN2CCC(O)CC2)[C@H](C(C)C)C[C@H]1Cc1nnc(-c2ccc(N(C)C)cc2)o1 | 40µM | ? | . | .
Cc1c(-c2ccc(F)cc2)[nH]c2ccc(CNC(=O)CCN3CCCO3)cc12 | ? | 32µM | 25µM | ?
O=C(NCCc1ccccc1)c1ccc2nc(-c3ccccn3)oc2c1 | ? | 89µM | / | /
Cc1ccccc1-c1nccn2c(C3CN(C(=O)c4cc5ccccc5[nH]4)C3)ncc12 | 79.4µM | 89.1µM | ? | .
C=CCOCC(O)CN1CCC(=O)N(Cc2ccco2)Cc2c1ccc(OC)c2OCC=C (centres undefined) | . | ? | / | /
CCc1nc(CC)n2ccn(Cc3ccc(C#N)cc3)c(=O)c12 | . | . | . | .
O=C(CNC(=O)c1cccc(-c2ccc(C(F)(F)F)cc2)c1)NCc1ccccc1F | ? | 22µM | / | /
COCCNC(=O)c1cc(-c2cc(Cl)cc(Cl)c2)c2nncn2n1 | . | . | / | /
COc1ccc(N2CC3CCC(C2)N3CC(C)C)cc1 | . | . | / | /
COCCOC1CCOC2(CCN(C(=O)COc3ccc(F)cc3)CC2)C1 (centres undefined) | . | . | . | .
COc1cccc(-c2ccc(C(=O)N3CCC(NC(=O)Cc4ccccn4)CC3)cc2)c1 | . | ? | / | /
O=C(C1CCCN1C(=O)C1CC1)N1CCC(N2Cc3ccccc3C2=O)CC1 (centres undefined) | . | . | / | /
O=C(c1cccc(F)c1)N1CCCC(c2noc(COc3ccccc3F)n2)C1 (centres undefined) | ? | 70.8µM | . | .
COC(=O)[C@@H]1Cc2ncn(C)c2CN1S(=O)(=O)c1ccc2ccccc2c1 | 79µM | . | . | .
O=C1Nc2ccccc2CC12CN(Cc1c[nH]c3ccccc13)C2 | ? | . | / | /
COc1ccc(CN2C(=O)CO[C@H]3CN(C(=O)NCc4ccccc4)C[C@H]32)cc1 | . | . | . | .
SMILES | 3T3 cytotox | HEK cytotox | FLuc inh | NPR1 antag
CNC(=O)c1cc(C2CC2)nc2onc(C3CCCN3[S+](=O)([O-])c3cccs3)c12 (centres undefined) | . | . | / | /
CCCn1cc(-c2ccncc2)cc1C(=O)N1CCN(c2ccccc2F)CC1 | ? | 45µM | . | .
Cc1ccc(-c2cccc(CN3CCCC3C(=O)NC3CC3)c2)cc1Cl (centres undefined) | 35µM | 32µM | / | /
O=C(Nc1cccc(C(F)(F)F)c1)c1cnc2c(c1)N(Cc1ccccc1)CCC2 | 31.6µM | 63.1µM | . | .
O=C(c1ccccc1)N1CCc2nc(-c3ccc(Cl)cc3)nc(-c3ccccc3)c2C1 | ? | 22µM | . | .
CS(=O)(=O)c1ccc(CN2C[C@@H](F)[C@@H](OCc3nc4ccc(F)cc4[nH]3)C2)cc1 | . | . | . | ?
CCC1Oc2ccc(NC(=O)c3ccc([N+](=O)[O-])cc3)cc2CN(C(C)CC)C1=O (centres undefined) | ? | 22µM | . | .
COc1ccc(C)cc1NC(=O)CC1CCCN(c2cnn(C)c(=O)c2)C1 (centres undefined) | . | . | . | .
COc1ccc(CN2C[C@H](O)C[C@H]2c2nc(-c3cccc(C)c3)no2)c2ccccc12 | 79µM | 100µM | 20µM | .
C#Cc1cccc(C(=O)N2CCC(Cc3ccc(Cl)cc3)(C(=O)OCC)CC2)c1 | 20µM | ? | . | .
